This is part of a sample that, as a whole, favours compounds with a hit. Of some 83,000 tested, about 20% had one in any assay.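 For each line, cells grew in 96-well plates with the test compound present at a single concentration for 48 hours.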 Unmarked numbers belong to inactive results. Calls of active or inactive are those of the source. The calls were made as follows: active = growth percent below 10; inactive = the rest.

Holding throughout (test): NCI-60 one-dose screen, 48 h (100 = growth as untreated, 0 = no growth, -100 = all killed)
Common to all, as to settings: 10 µM

In experiment [1] the test system is NCI-H23 lung.
Experiment [2] has as its system NCI-H226 lung.
The test system of experiment [3] is NCI-H322M lung.
In experiment [4] the test system is HOP-62 NSCLC.
The subject of experiment [5] is NCI-H460 lung.
The subject of experiment [6] is HOP-92 NSCLC.
For experiment [7], the system named is NCI-H522 lung.
Experiment [8] concerns A549/ATCC NSCLC.
Experiment [9] has as its system 786-0 renal.
In experiment [10] the test system is COLO 205 colon.

Turning to `O/N=C1\CCC2CCCCC2C1` (stereo not given), the growth in experiment [1] was 103%; in [2], 103%; in experiment [3] it was 106%; in experiment [4] it was 108%; in experiment [5], 103%; in experiment [6] it was 82.9%. The growth was 93.4% in [7], 96.6% in experiment [8], 105% in experiment [9] and 114% in experiment [10].

Consider `Cc1cc(C)c(C(=O)OC(C)CNC2CCCCC2)c(C)c1` (stereo not given), for which the growth is 94.1% in experiment [1]; 99.6% in [2]; 95.4% in [3]; 85.7% in experiment [4]; 98% in experiment [5]; 51.9% in experiment [6]. The growth was 99.4% in experiment [7], 102% in experiment [8], 93.2% in experiment [9] and 96.8% in experiment [10].

`O=C(Nc1cccc(C(F)(F)F)c1)C(Cl)Cl`: the growth in [1] is 94.1%; in experiment [2], 101%; in [3] it was 87.5%; in [4], 96.5%; in [5], 102%; in experiment [6], 81.7%. The growth is 98.2% in experiment [7], 98% in [8], 101% in [9] and 101% in experiment [10].

With `N#CC1C=Cc2c(ccc3ccccc23)N1C(=O)c1ccccc1` (stereo not given), the growth in experiment [1] is 29.8%; in experiment [2], 12.9%; in experiment [3], 22.6%; in experiment [4], 50%; in experiment [5], 1.38% (active); in [6], 50.6%. The growth in [7] was 9.32% (active); in experiment [8] it was 26.9%; in [9], 34%; in experiment [10], -39.8% (active).

Regarding `CCn1nc(-c2ccc(C(=O)OC)cc2)nc2c(=O)n(C)c(=O)nc1-2`, the growth in experiment [1] was 104%; in experiment [2] it was 33.5%; in experiment [3], 45.4%; in experiment [4] it was -1.34% (active); in [5] it was 47.8%; in experiment [6], -13.1% (active). The growth is 77% in experiment [7], 35.8% in experiment [8], -18.7% (active) in experiment [9] and 87.2% in experiment [10].

Consider `CCOC(=O)[C@@H](Cc1ccccc1)NC(=O)c1[nH]c2ccc(Cl)cc2c(=O)c1C`, for which the growth was 99.7% in experiment [1]; 107% in experiment [2]; 97.7% in [3]; 92.3% in [4]; 103% in experiment [5]; 100% in experiment [6]. Besides, the growth in experiment [7] is 71.8%; in experiment [8] it was 84.1%; in [9], 97.4%; in experiment [10] it was 111%.

As for `COc1ccc(-c2[nH]ncc2/C=C/c2cc(C(F)(F)F)[nH]c(=O)n2)cc1`, the growth in [1] is 99.4%; in experiment [2] it was 96.9%; in experiment [3], 98.1%; in experiment [4], 96%; in [5], 110%; in [6], 59.3%. The growth is 75.7% in [7], 104% in [8], 89.8% in experiment [9] and 113% in experiment [10].

As for `C[C@]12CC[C@H]3[C@@H](CCC4=CC(=O)CC[C@@]43C)[C@@H]1CC[C@@H]2c1csc(N)n1`, the growth in [1] is 36.2%; in [2] it was 60.1%; in experiment [3], 110%; in experiment [4], 70.2%; in experiment [5], 42.4%; in experiment [6] it was 65.4%. Also, the growth is 63.1% in [7], 60.7% in [8], 68.1% in experiment [9] and 25.6% in experiment [10].

As to `N#C/C(=C/c1cc([N+](=O)[O-])ccc1Cl)C(N)=O`, the growth in [1] was 98.4%; in experiment [2], 94.4%; in experiment [3] it was 97.2%; in experiment [4], 94.8%; in experiment [5], 110%; in experiment [6], 87.8%. In addition, the growth was 87.7% in experiment [7], 106% in experiment [8], 104% in experiment [9] and 117% in experiment [10].

As for `COc1ccc(COC(=O)CC(C)C)cc1`, the growth in [1] is 93.1%; in experiment [2], 95.1%; in experiment [3] it was 101%; in experiment [4] it was 106%; in experiment [5] it was 108%; in experiment [6], 99%. Moreover, the growth in experiment [7] was 79.1%; in experiment [8], 89.5%; in experiment [9], 94.4%; in experiment [10], 109%.

For `N#C/C(=C\N1C(=O)/C(=C/c2cccc([N+](=O)[O-])c2)SC1=S)c1nc2ccccc2s1`, the growth in [1] is 68.9%; in experiment [2], 77.2%; in experiment [3] it was 92.9%; in experiment [4], 73.1%; in [5], 94.7%; in [6], 8.99% (active). Besides, the growth in [7] is 57.8%; in experiment [8], 70%; in [9] it was 88.3%; in experiment [10] it was 101%.

For `Cc1cc(O)c(C2=NN(c3ccc(S(N)(=O)=O)cc3)C(c3ccc(N(C)C)cc3)C2)c(C)c1Cl` (stereo not given), the growth is 79.3% in experiment [1]; 88.8% in experiment [2]; 97.6% in experiment [3]; 107% in experiment [4]; 47.1% in [5]; 45.5% in experiment [6]. Also, the growth in [7] was 39.7%; in experiment [8], 40.8%; in experiment [9], 95.6%; in experiment [10], 76.2%.

In the case of `CCCc1ccnc(NS(=O)(=O)c2ccc(N)cc2)n1`, the growth in experiment [1] is 62.8%; in [2] it was 79.2%; in experiment [3], 103%; in experiment [4] it was 105%; in [5] it was 95.4%; in experiment [6], 93.1%. Further, the growth is 56.6% in experiment [7], 79.3% in [8], 90.3% in experiment [9] and 37.8% in experiment [10].

Take `CCCCCN(CCCCC)C(C)C(O)c1ccc2cc(Cl)c3ccccc3c2c1` (stereo not given): the growth in experiment [1] was 84.9%; in [2] it was 86.2%; in experiment [3], 103%; in [4] it was 92.1%; in experiment [5], 80.5%; in experiment [6], 55.9%. For the same compound, the growth is 90% in experiment [7], 102% in experiment [8], 98.5% in experiment [9] and 83.9% in experiment [10].

For `CNC(=O)c1cc(Oc2ccc(NC(=O)Nc3ccc(Cl)c(C(C)(C)C)c3)c(F)c2)ccn1`, the growth was 19.7% in experiment [1]; 36.2% in experiment [2]; 107% in [3]; 64.4% in [4]; 48.8% in experiment [5]; 75.9% in experiment [6]. Also, the growth was 28.7% in [7], 37.4% in experiment [8], 79% in experiment [9] and 19.6% in [10].

Regarding `Cc1cc(C)c2nc(C)c(C)[n+]([O-])c2c1`, the growth in [1] was 97.1%; in experiment [2], 103%; in [3], 94.7%; in experiment [4] it was 73.4%; in [5], 115%; in [6] it was 93.4%. Moreover, the growth in [7] is 85.2%; in experiment [8] it was 68.6%; in [9], 103%; in [10], 111%.

Take `CCN(CC)CCOC(=O)c1ccc(N=Nc2ccc(O)c(OC)c2)cc1`: the growth was 94.5% in experiment [1]; 90.4% in [2]; 90.9% in experiment [3]; 98.8% in experiment [4]; 110% in experiment [5]; 94.6% in experiment [6]. For the same compound, the growth was 63.8% in experiment [7], 91.1% in experiment [8], 95.9% in experiment [9] and 107% in experiment [10].

For the compound `Cn1c([N+](=O)[O-])cnc1C=C1C(=O)c2ccccc2C1=O`, the growth in [1] is 53.7%; in experiment [2], 81.7%; in experiment [3], 72.7%; in experiment [4] it was 74.7%; in experiment [5], 68.9%; in experiment [6] it was 20.4%. For the same compound, the growth in [7] was 3.27% (active); in [8] it was 65.6%; in experiment [9], 41.1%; in [10], 42.3%.

With `Nc1cc(O)cc(O)c1`, the growth in experiment [1] was 93.9%; in experiment [2], 107%; in experiment [3], 104%; in experiment [4] it was 88.1%; in experiment [5] it was 106%; in experiment [6], 93.4%. For the same compound, the growth was 94% in [7], 106% in experiment [8], 93.9% in [9] and 102% in experiment [10].

In the case of `COc1ccc(Nc2ccnc(N3CCN(c4ccnc5cc(Cl)ccc45)CC3)n2)cc1`, the growth was 9.35% (active) in [1]; 1.67% (active) in experiment [2]; 14.4% in experiment [3]; 16.5% in [4]; 4.6% (active) in experiment [5]; -21.9% (active) in [6]. The growth in experiment [7] was -17.9% (active); in [8], 7.39% (active); in experiment [9] it was 7.79% (active); in experiment [10] it was -7.2% (active).

Regarding `COc1ccc(-c2ccccc2)cc1C(=O)c1ccc(-c2ccccc2)cc1`, the growth was 73.6% in experiment [1]; 88.2% in [2]; 75.5% in [3]; 70.4% in experiment [4]; 88.9% in [5]; 88.4% in [6]. Also, the growth in experiment [7] is 42.7%; in [8], 63.7%; in experiment [9], 77.4%; in [10], 82.5%.

Consider `COc1cccc(C(=O)N(c2ccc(F)c(F)c2)C(C(=O)NC(C)(C)C)c2cc3c(C)cc(C)cc3nc2Cl)c1` (stereo not given), for which the growth in [1] is 66%; in [2], 65.7%; in experiment [3] it was 84.7%; in experiment [4] it was 86.6%; in [5], 64.1%; in [6], 47%. The growth was 61.6% in experiment [7], 52.8% in experiment [8], 76.6% in experiment [9] and 70.2% in experiment [10].

Regarding `[O-]c1c[n+](-c2ccc(Cl)cc2)no1`, the growth is 106% in experiment [1]; 103% in experiment [2]; 94.1% in [3]; 91.3% in experiment [4]; 101% in experiment [5]; 83.8% in [6]. The growth was 122% in experiment [7], 108% in [8], 108% in experiment [9] and 103% in [10].

Turning to `O=C(O)CCCCSCCCCC(=O)O`, the growth in experiment [1] is 103%; in [2], 93.4%; in experiment [3], 109%; in experiment [4], 95.8%; in experiment [5] it was 113%; in experiment [6] it was 96.8%. In addition, the growth in [7] was 83.3%; in [8], 90.9%; in experiment [9] it was 101%; in experiment [10], 113%.

For `CC(Oc1ccc(Cl)cc1)c1ccccc1` (stereo not given), the growth was 102% in [1]; 93% in experiment [2]; 87.1% in [3]; 98.3% in [4]; 104% in experiment [5]; 95% in [6]. Besides, the growth in experiment [7] was 103%; in experiment [8] it was 102%; in experiment [9], 98.5%; in [10] it was 105%.

Turning to `O=[N+]([O-])c1ccc(-c2nc(Cl)c3c(n2)CCCC3)o1`, the growth in experiment [1] is 88.5%; in experiment [2], 63.6%; in experiment [3] it was 102%; in experiment [4], 64%; in experiment [5] it was 34%; in experiment [6], 85.2%. In addition, the growth in experiment [7] is -41.3% (active); in [8], 83%; in experiment [9], 107%; in experiment [10] it was 68.5%.

Take `Cc1cc2cc3c(=O)[nH]c(=O)cc-3n(CC(O)C(O)C(O)CO)c2cc1C` (stereo not given): the growth in [1] was 106%; in [2], 110%; in [3] it was 119%; in experiment [4], 81.1%; in [5], 101%; in experiment [6], 111%. For the same compound, the growth in [7] is 96.2%; in experiment [8], 97.8%; in experiment [9], 103%; in experiment [10], 93.1%.

In the case of `O=C(c1ccccc1)C(Nc1ccccc1)c1ccccc1` (stereo not given), the growth was 84.5% in experiment [1]; 82.7% in experiment [2]; 85.4% in experiment [3]; 83.5% in experiment [4]; 98.1% in experiment [5]; 78.6% in [6]. For the same compound, the growth in [7] was 67.7%; in experiment [8], 87.4%; in experiment [9] it was 97.3%; in experiment [10], 98.7%.
